High-throughput results from PubChem BioAssay.
Hits are enriched below; roughly 4.3% of the tested compounds scored in any of these assays.
MLL AF4-AF9 inh: inhibitors of human MLL-AF4/AF9 interaction; AID 651704; P42568; AlphaScreen, biotin-AF4 peptide binding to FLAG-AF9; 0.47% of 350,000 active; inhibition, % at 10 µM;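 active = every replicate reaching a set inhibition limit, whatever the replicate mean, cut at about 25% in these data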;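 also: 0% = plate neutral control median and 100% = total signal loss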
Target sequence (P42568 whole entry, looked up): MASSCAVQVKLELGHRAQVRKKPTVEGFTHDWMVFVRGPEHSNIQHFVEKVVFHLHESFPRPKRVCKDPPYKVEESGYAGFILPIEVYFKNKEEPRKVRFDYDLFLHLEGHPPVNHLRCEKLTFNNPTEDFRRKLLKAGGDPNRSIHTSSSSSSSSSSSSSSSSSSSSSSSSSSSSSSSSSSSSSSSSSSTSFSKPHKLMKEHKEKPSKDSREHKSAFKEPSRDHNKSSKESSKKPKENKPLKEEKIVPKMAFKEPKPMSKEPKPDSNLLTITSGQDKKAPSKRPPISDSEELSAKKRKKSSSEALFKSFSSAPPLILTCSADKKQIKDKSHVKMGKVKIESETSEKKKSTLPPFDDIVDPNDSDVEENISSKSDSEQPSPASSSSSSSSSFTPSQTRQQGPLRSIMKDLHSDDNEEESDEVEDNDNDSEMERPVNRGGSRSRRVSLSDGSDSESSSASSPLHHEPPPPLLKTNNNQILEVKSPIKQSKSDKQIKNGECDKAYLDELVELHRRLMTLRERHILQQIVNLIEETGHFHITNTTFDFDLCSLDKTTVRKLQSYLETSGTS
SMARCA2 activ: activators of SMARCA2 function. AID 652017. activation, % at 9.1 µM. 1% of 370,000 active. MG213 cells, MMTV-luciferase reporter, dexamethasone, overnight; in the data active = activation above about 7.8%;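 also: 0% = vehicle wells and 100% = reference activator wells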
Wnt act: activators of Wnt/beta-catenin signaling; Wnt/beta-catenin reporter cell assay, activator, plate reader; activation, % at 9.35 µM; AID 743398; 1.2% of 300,000 active; in the data active = activation above about 30%, passing the limit was not always enough;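 also: 0% = neutral control wells and 100% = positive control wells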
MITF TRPM1 HTS: increases MITF-driven TRPM1 promoter luciferase signal; 0.75% of 300,000 active; SK-MEL-5 TRPM1-promoter luciferase, 24 h; % of positive control, neutral wells = 0; activation, % at 12.5 µM;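 active = mean activation of at least 80% with every replicate also reaching 80%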;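 also: 0% = neutral control wells and 100% = parthenolide positive control wells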
esBAF inh: inhibitors of esBAF chromatin remodeling in mouse ES cells. 2% of 350,000 active. Bmi1-luciferase knock-in reporter, 24 h; 100% = twice the neutral-well signal. reporter increase, % at 12.5 µM. AID 602393; in the data active = activation above about 40%;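 also: 0% = median of the plate's neutral control wells and 100% = double that signal; a rise in the Bmi1 reporter signal indicates esBAF inhibition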
FGF22 binding: shifts melting point of recombinant human FGF22. recombinant FGF22 thermal shift, SYPRO orange fluorescence; percent of sucrose octasulfate shift, DMSO zero. activity (Tm shift, normalised), % at 9.99 µM. 1.5% of 340,000 active. AID 651658;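 active = mean Tm shift, scaled 0 neutral to 100 positive control, at about 1.3% or above, every replicate too, limit read from the data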
* marks the source's active call; other numbers are inactive results; ? = inconclusive; · = no result shown.

SMILES	MLL AF4-AF9 inh	SMARCA2 activ	Wnt act	MITF TRPM1 HTS	esBAF inh	FGF22 binding
COc1ccc(NC(=O)Nc2ccccc2F)cc1	-5.5	4.5	24.6	71.7	31.5	1.1
COC(=O)c1sccc1-c1ccc(C(=O)Nc2cccnc2)o1	·	2.1	4.7	97.5*	20.4	·
COc1ccc(C(=O)Nc2cc(C)on2)cc1[N+](=O)[O-]	1.9	0.7	-0.7	16.5	·	43.0*
c1ccc(CSCc2cn3ccsc3n2)cc1	·	3.9	·	84.5*	59.4*	·
CCC(=O)N1[C@H](CN(C(C)C)S(C)(=O)=O)[C@H](c2ccccc2)[C@@H]1CO	-1.2	·	·	·	5.0	0.2
COc1ccc(-c2csc(C)n2)cc1Br	-0.2	2.4	-1.7	44.8	32.3	-0.1
Cc1cc2ccccc2nc1SCC(=O)NC1CCCC1	2.3	-1.4	-0.3	15.2	·	43.0*
COCC(=O)Nc1ccc2c(c1)[C@H]1C[C@H](CC(=O)NCc3cccnc3)O[C@@H](CO)[C@H]1O2	-1.9	·	·	·	-1.0	-0.4
C/C(=N\NC(=O)C(N)=O)c1ccc(NC(=O)c2cccs2)cc1	-15.3	3.0	12.0	64.1	·	0.3
CCS(=O)(=O)N1CCC2(CC1)CN(Cc1ccccc1OC)[C@@H](CO)c1c2c2ccc(OC)cc2n1C	-3.1	·	·	·	·	-0.4
c1ccc(CCc2nc(-c3ccccc3)no2)cc1	·	1.4	0.9	71.5	46.0*	·
O=[N+]([O-])c1c(Nc2ccc(O)cc2)cc(N2CCOCC2)c2nonc12	1.4	-1.0	-4.6	-13.8	·	44.0*
Cc1ccc(S(=O)(=O)Nc2ccc3c(c2)C(=O)N([C@H](C)CO)C[C@@H](C)[C@@H](CN(C)S(=O)(=O)c2ccc(Cl)cc2)OCCCC[C@@H](C)O3)cc1	·	·	·	·	-3.7	25.0*
CCOCCN1CCN(c2c3c(nc4cc(-c5ccc(F)cc5)nn24)CCC3)CC1	·	2.5	·	23.5	17.6	·
COc1ccc(/C=N/N2CCOCC2)cc1OCc1ccccc1	7.5	-1.2	-4.1	-0.9	-7.7	0.1
Cc1ccc2c(COC(=O)c3ccccc3Br)cc(=O)oc2c1	-2.3	3.3	1.1	118.0*	53.7*	-0.2
CC(C)NC(=O)Nc1ccc2c(c1)C(=O)N([C@H](C)CO)C[C@H](C)[C@H](CN(C)S(C)(=O)=O)OCCCC[C@@H](C)O2	-2.1	·	·	·	-4.3	0.7
C#CCN1C(=O)S/C(=C\c2ccc(N3CCOCC3)cc2C)C1=O	·	2.0	56.3*	72.5	·	·
COc1cc(OC)c(C(=O)OCC(=O)Nc2cc(C)on2)cc1OC	-1.9	-0.9	-0.4	-3.1	·	43.4*
CN1CCN(C(=O)C[C@@H]2CC[C@@H]3[C@H](COC[C@H](O)CN3C(=O)Cc3ccccc3)O2)CC1	1.7	·	·	·	0.2	-0.1
CCOc1ccc(/C=N/O)cc1	·	0.8	6.5	14.4	8.1	·
COc1ccc(NC(=O)NNC(=O)COc2ccc(Cl)cc2C)cc1OC	0.5	-0.2	0.8	-6.2	-2.4	-0.1
COc1ccc(C=C2CCc3ccccc3C2=O)cc1	-4.3	2.0	-1.4	·	·	0.0
C[C@@H]1CN([C@H](C)CO)S(=O)(=O)c2ccc(C3=CCCCC3)cc2O[C@@H]1CN(C)C(=O)C1CCCCC1	12.6	·	·	·	-2.5	-0.5
COc1ccc2c(=O)c(-c3ccc4c(c3)OCO4)coc2c1	·	5.5	39.8*	-4.7	-40.9	·
SMILES	MLL AF4-AF9 inh	SMARCA2 activ	Wnt act	MITF TRPM1 HTS	esBAF inh	FGF22 binding
CCCc1nnc(NC(=O)c2cccc(OC)c2)s1	-1.6	2.1	18.4	86.1*	35.9	0.3
COc1cc(/C=N/NC(=O)c2cccc([N+](=O)[O-])c2)ccc1OCc1ccccc1	3.6	-3.5	11.4	?	42.9*	0.2
Cc1noc(C)c1NC(=O)N(C)C[C@H]1OCCCC[C@@H](C)Oc2ccc(NC(=O)CCC(F)(F)F)cc2C(=O)N([C@@H](C)CO)C[C@H]1C	0.2	·	·	·	-1.7	0.3
CSc1ccc(/C=N/Nc2cccc(C(=O)O)c2)cc1	·	·	·	-78.7	·	·
O=c1cnn(-c2ccc(Cl)cc2Cl)c(-c2ccccc2)c1	·	-1.4	·	-2.3	48.7*	·
CO[C@H]1CN(C)C(=O)c2cc(NC(=O)Nc3ccc(F)cc3)ccc2OC[C@H](C)NC[C@@H]1C	-8.7	·	·	·	-4.2	-0.1
Cc1ccc(N(CC(=O)Nc2ccc(-c3nc4ccc(C)cc4s3)cc2)S(C)(=O)=O)cc1	·	6.5	-0.6	48.7	24.8	·
O=C(Nc1ccc(F)cc1)c1c(Cl)nc2ccccn12	?	0.5	5.4	27.6	50.3*	0.2
C[C@H](CO)N1C[C@H](C)[C@H](CN(C)C(=O)c2ccccc2)Oc2ncc(-c3ccc(C#N)cc3)cc2C1=O	-2.8	·	·	·	3.1	·
Cc1ccc(NC(=O)c2cc(-c3cccc(O)c3)on2)cc1C	-0.4	5.6	23.1	55.0	49.0*	0.0
C[C@@H]1CN([C@@H](C)CO)C(=O)c2cc(NC(=O)c3ccncc3)ccc2O[C@@H](C)CCCCO[C@H]1CN(C)S(=O)(=O)c1ccccc1	-1.4	·	·	·	2.1	-0.1
COc1cccc(C(=O)NCC2(c3ccccc3)CCCC2)c1	-2.2	-4.3	-1.1	-11.0	3.3	43.0*
C/C=C/c1ccc([C@H]2[C@@H](CO)N(C(C)=O)[C@@H]2CN(CC(C)C)C(=O)CC)cc1	0.1	·	·	·	·	·
Nc1c(-c2cccs2)cnc2c(-c3ccc(F)cc3)cnn12	-2.1	4.0	53.8*	71.0	2.3	-0.1
O=C(N[C@@H]1CC[C@H](CCNS(=O)(=O)Cc2ccccc2)O[C@H]1CO)c1ccccc1F	-4.8	·	·	·	-3.9	0.2
CCOC(=O)c1ccc(NC(=O)Nc2ccc(F)cc2)cc1	·	-1.5	29.8	65.8	·	·
C[C@@H]1CN([C@@H](C)CO)C(=O)c2cc(NC(=O)Nc3cccc4ccccc34)ccc2O[C@H]1CN(C)Cc1ccncc1	1.9	·	·	·	-0.8	-0.7
CCCN1C[C@H](C)[C@@H](OC)CN(C)C(=O)c2ccc(NC(=O)c3cccc(F)c3)cc2OC[C@@H]1C	39.4*	·	·	·	4.1	0.0
CNC[C@@H]1Oc2ccc(NC(=O)CCC(F)(F)F)cc2CC(=O)N([C@@H](C)CO)C[C@H]1C	-6.8	·	·	·	1.4	0.1
C[C@@H]1CN([C@@H](C)CO)C(=O)c2cccc(NC(=O)C3CC3)c2O[C@@H]1CN(C)C(=O)Nc1ccccc1	-0.9	·	·	·	0.7	0.1
O=C1N=C(N2CCOCC2)S/C1=C1\C(=O)N(Cc2ccccc2)c2ccccc21	·	0.8	5.6	74.3	52.2*	·
C/C(=N\NC(=O)CCc1c(C)n[nH]c1C)c1ccc([N+](=O)[O-])cc1	3.0	-2.0	-2.8	·	·	0.1
COc1ccc2c(C#CCCO)c(-c3ccc(S(C)(=O)=O)cc3)sc2c1	-5.9	0.5	-4.3	5.2	-26.5	44.7*
